Screens (PubChem BioAssay)
Shown are actives, neighbours in structure and some others; about 5.2% of the full set was active somewhere.
CR mimetic SO: caloric restriction mimetics inhibiting age-related superoxide in yeast; S. cerevisiae aged cells, superoxide DHE fluorescence; active compounds read low; 330,000 compounds, 0.18% hits; superoxide response (% of plate mean), % at 10 µM;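 active means superoxide response under a set limit, about three screen SD below normal, cut at about 65% in these data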;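 further: yeast aged for seven days with compound at 30 °C before DHE staining; 100% = average MFI of all compound-treated wells on the plate with controls excluded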
A3G deaminase: inhibitors of human APOBEC3G DNA deaminase | AID 493012 | 330,000 compounds, 0.28% hits | Q9HC16 | recombinant A3G, ssDNA deamination FAM/TAMRA fluorescence | inhibition, % at 20 µM;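 active means inhibition of at least 40% at 20 µM, with no more than 30% in the related APOBEC3A deaminase screen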;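 further: plate controls were DMSO wells with A3G for no effect and wells lacking A3G enzyme for full effect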
APOBEC3A inh: human APOBEC3A DNA deaminase inhibition; P31941; recombinant A3A, FAM/TAMRA ssDNA deamination fluorescence; inhibition, % at 20 µM; 330,000 compounds, 0.41% hits;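 active means at least 40% inhibition at 20 µM here, with at most 30% in a related deaminase screen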;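 further: plate controls were A3A with DMSO for no effect and wells lacking A3A enzyme for full effect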
Target sequence (P31941 whole entry, looked up): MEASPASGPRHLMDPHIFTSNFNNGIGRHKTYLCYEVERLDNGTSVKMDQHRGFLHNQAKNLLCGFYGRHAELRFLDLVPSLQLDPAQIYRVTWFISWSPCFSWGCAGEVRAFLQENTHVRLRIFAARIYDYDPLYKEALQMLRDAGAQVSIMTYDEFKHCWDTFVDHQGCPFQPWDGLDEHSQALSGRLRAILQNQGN
M18AAP inhibitor: PfM18AAP enzyme inhibition | recombinant PfM18AAP, H-Glu-NHMec fluorogenic cleavage | inhibition, % at 7.35 µM | 290,000 compounds, 1.2% hits | AID 1822;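 active means inhibition above the campaign mean inhibition over all tested compounds plus 3 SD, cut at about 28% in these data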;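 further: 0% = plate median of test compound wells and 100% = 2 mM ZnCl2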
ALR H2O2 inh: blocks human ALR sulfhydryl oxidase activity; purified ALR, DTT oxidation, H2O2 HRP-luminol luminescence; inhibition, % (test concentration not listed); 290,000 compounds, 3.8% hits; AID 485317;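 active means mean replicate inhibition above about 79%, with every replicate also reaching it, limit read from the data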
Target sequence (P55789 whole entry, looked up): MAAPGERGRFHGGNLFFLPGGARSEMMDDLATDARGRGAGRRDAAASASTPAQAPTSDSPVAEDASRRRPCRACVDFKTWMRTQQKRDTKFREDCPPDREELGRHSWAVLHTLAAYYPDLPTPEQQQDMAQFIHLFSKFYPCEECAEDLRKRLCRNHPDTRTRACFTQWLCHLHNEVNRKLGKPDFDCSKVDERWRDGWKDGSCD
NRP1-CendR mod: NRP-1/CendR interaction modulation; 360,000 compounds, 0.85% hits; AID 602438; FAM-RPARPAR peptide binding to NRP-1, fluorescence polarization; inhibition, % at 25 µM;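 active means inhibition or corrected inhibition above about 18%, plus a signal ratio from 0.5 to 1.5, limit read from the data, passing the limit was not always enough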
A3A conf: confirmation of human APOBEC3A DNA deaminase inhibitors. shares compounds with APOBEC3A inh. recombinant A3A, ssDNA deaminase UDG fluorescence assay. inhibition, % at 20 µM. 1,400 compounds, 63% hits. AID 493151;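 active means inhibition reaching a set limit, 80% of the first screen's cutoff, at 20 µM in any replicate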;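 further: plate controls were DMSO wells with A3A for no effect and wells lacking A3A enzyme for full effect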
UDG A3A counter: UDG inhibition in APOBEC3A counter-screen. shares compounds with APOBEC3A inh. UDG counterscreen, FAM/TAMRA uracil oligo fluorescence. inhibition, % at 20 µM. 1,000 tested, under 10 active; call rule not given here
An asterisk follows results filed as active; · = no result shown.

SMILES	CR mimetic SO	A3G deaminase	APOBEC3A inh	M18AAP inhibitor	ALR H2O2 inh	NRP1-CendR mod	A3A conf	UDG A3A counter
CC[n+]1ccc(/C=C/c2c[nH]c3ccccc23)cc1	109.2	2.1	48.3*	1.5	38.0	126.6	63.7*	-8.0
Cc1onc(-c2ccccc2)c1C(=O)N1CCCCCC1	110.5	-7.3	-1.9	4.0	-6.3	4.0	·	·
COc1cc(CNc2ccc(NC(C)=O)cc2)ccc1OCc1ccccc1C	105.4	-6.1	3.0	-3.6	41.5	20.1	·	·
CCn1c(SCC(=O)N2CCCC2)nnc1-c1ccc(N)cc1	105.5	24.6	43.6*	2.1	1.8	6.5	64.7*	2.7
Brc1cc2c(cc1CSc1ncccn1)OCO2	87.6	-8.5	-4.2	-3.6	-2.9	-6.1	·	·
CCC(C)NC(=O)CSc1c2c(nc3ccccc13)CCCC2 (stereo not given)	101.2	-3.2	-2.3	-1.6	37.4	14.6	·	·
CCC(C)NC(=O)c1cnn2c1NC(c1ccc3c(c1)OCO3)CC2C(F)(F)F (stereo not given)	92.1	-5.1	3.0	-1.8	10.4	-12.8	·	·
CC[N+](CC)(CC)CCOc1cccc(OCC[N+](CC)(CC)CC)c1OCC[N+](CC)(CC)CC	104.5	20.5	75.3*	·	·	-13.9	92.4*	-2.7
COC(=O)c1c(NC(=O)C2CC=CCC2C(=O)O)sc(C)c1C (stereo not given)	117.3	-4.6	-1.3	12.2	-2.1	-0.2	·	·
CCN1C(=NCc2ccc(OC)cc2)N[C@@H](c2ccccc2)C(C(=O)OC)=C1C	95.5	11.8	92.1*	-17.0	-0.1	-0.3	66.0*	-2.5
CC(C(=O)O)c1ccc2c(c1)[nH]c1ccc(Cl)cc12 (stereo not given)	112.8	-1.1	3.5	3.7	0.1	-2.4	·	·
Cn1ccsc1=NC(=O)c1ccc(=O)[nH]c1	126.5	17.9	58.7*	-9.3	9.6	0.5	4.5	·
CCn1c(C)c2c([n+]1CC)CC(C)(C)CC2=O	86.3	27.4	59.1*	3.5	-6.8	-5.6	76.0*	-3.8
CC[N+](CC)(CC)CCOc1ccc(/C=C/c2ccccc2)cc1	117.0	11.2	49.5*	·	·	-7.5	76.2*	-1.9
O=C(COC(=O)c1cc(=O)c2ccccc2o1)Nc1c(F)c(F)c(F)c(F)c1F	·	-1.7	-3.3	·	·	-9.6	·	·
Cc1ccccc1CSCC(=O)Nc1ccccc1Br	99.9	15.9	72.2*	-12.0	-2.5	1.9	10.7	·
O=Cc1ccc2ccc3cccnc3c2n1	102.9	1.5	1.5	3.3	0.1	2.1	·	·
Cc1cccc(S(=O)(=O)NNC(=O)Cc2cccn2C)c1	109.5	-8.0	58.3*	5.1	31.0	2.3	-1.6	2.2
Cc1ccc(O)c(C(=O)c2cc(C(=O)NCCc3ccccc3)c(=O)n(CCc3ccccc3)c2)c1	101.9	-5.4	-0.8	-3.9	-3.3	-21.8	·	·
CC(NC(=O)CSc1nnc(CC(=O)Nc2ccc(Cl)c(Cl)c2)n1C)c1ccccc1 (stereo not given)	107.4	14.7	46.9*	-4.1	14.1	-1.3	47.9*	·
O=C(O)C1CCCCC1C(=O)Nc1cccc(Br)c1 (stereo not given)	98.4	24.1	94.3*	·	·	-6.7	90.9*	·
C[n+]1cc(C(=O)N2CCCCC2)ccc1/C=C/c1c[nH]c2ccccc12	103.1	14.1	75.1*	4.0	5.4	118.9	72.6*	7.1
O=[N+]([O-])c1ccc(Nc2ccc(Cl)cc2)nc1	90.2	-9.0	-2.3	-4.7	-15.7	8.5	·	·
CCOC(=O)C(NC(=O)CCl)(Nc1sc(C)c(CC)c1C#N)C(F)(F)F (stereo not given)	99.9	-3.9	-2.3	7.0	3.4	6.0	·	·
CCN(CC(=O)Nc1ccccc1OC)C(=O)C1CCCC1	90.3	-7.7	-5.6	·	-7.5	0.3	·	·
CCOC(=O)[C@@H]1CCNC[C@@H]1c1ccccc1	98.5	-0.7	-0.9	3.6	-20.6	12.1	·	·
CCOC(=O)c1sc(NC(=O)C(CC)OC(=O)c2ccco2)nc1C (stereo not given)	96.2	-4.4	1.7	-14.7	6.3	3.0	·	·
COC(=O)N/N=C(C)\C=C\c1ccco1	93.6	0.2	48.8*	-3.5	-3.7	-4.5	2.3	·
